According to the supplement of paper PMC10338343:
± gives the standard deviation.

test system: MILI (PIWIL2) piRISC loaded with L1MC piRNA (26 nt); assay: pre-steady-state target cleavage rate (min^-1); guide: L1MC piRNA 5'p-UAACUAAAUACUAUGCAAGCUGUAGG; MIWI and MILI are mouse PIWI proteins and EfPiwi is from a freshwater sponge; tags in brackets are library labels; higher = faster piRNA-guided slicing of the target; settings: auxiliary factor: 500 nM mouse GTSF1
How it was run: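 Active affinity-purified piRISC carrying one synthetic guide (1 nM) was mixed with a transcribed, DNA-blocked target RNA library […] in HEPES–potassium acetate buffer at 33 °C for 0–8 or 0–960 min, with or without 500 nM GTSF1 partner protein. Uncleaved targets were then sequenced and normalised to depth and to weakly complementary targets. Three trials were pooled, and k3 was capped at 0.0001 min^-1. A burst-and-steady-state fit was applied to obtain the pre-steady-state cleavage rate.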
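Also: 1 nM active piRISC with 0.1 nM target library at 33 °C single turnover.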

Sequence | pre-steady-state target cleavage rate
UCCUGGUACAGCUUGCAUAGUAUUUACUUA | 0.103 ± 0.025
UCCUCCUACAGCUACCAUAGUAUUUAGUAA | 0.141 ± 0.023
UCCUGGAACACGUUGCAUAGUAUUUACAAA | 0.0879 ± 0.017
UCCUGGAUGUCCUUGCAUAGUUUUUAGAUA | 0.00584 ± 0.0044
UCCUGGAUGAGCUUGCAAAGUAUUUACUUA | 0.046 ± 0.014
UCCUGGAUGAGCUUGCAUUGUUUUUAGUUA | 0.0047 ± 0.0044
UCCUGGUACAGCUUGCAUAGUAUUUACUAA | 0.0179 ± 0.0081
UCCUGGAUCACCUUCCAUAGUAUUUAGUUA | 0.0405 ± 0.012
UCCUGGAUGUCCUACCAUAGUAUUUAGUUA | 0.0632 ± 0.015
UCCUCCUACAGCUACGAUAGUAUUUAGAAA | 0.13 ± 0.029
UCCUGGAUGACCUUGCAUAGUUUUUAGUUA | 0.0191 ± 0.0076
UCCUGGAUGAGCUUGCUAAGUAUUUAGUAA | 0.0109 ± 0.0046
UCCUGGAUGUCGAAGCAUCGUAUUUAGUUA | 0.00755 ± 0.0031
UCCUGGAUGUCGAAGCAUAGUAUUUGAGUUA | 0.0579 ± 0.012
UCCUGCUACAGCUUGCAUAGUUUUUACUUA | 0.0291 ± 0.0063
UCCUGGAUGUCGUUGCAUAGUAUUAAGUUA | 0.142 ± 0.028
UCCUGGAUCAGCUUGCAUACUAUUUAGAUA | 0.0139 ± 0.0058
UCCUCCUACACGAUGCAUAGUAUUUACAAA | 0.122 ± 0.021
UCCUGGUACUCCUUGCAUAGUAUUUAGUUA | 0.217 ± 0.046
UCCUCCUACAGCUUGCAUAGAAUUUAGUUA | 0.1 ± 0.021
UCCUGGAUGUCGAACGUUAGUAUUUAGUA | < 0.0001
UCCUGGAUCAGCUUGCAUAGAUUUUAGAAA | 0.00651 ± 0.0043
UCCUGGAUGUCGUUGCAUAGUAUUUAAUUA | 0.0359 ± 0.013
UCCUCCUACUCCUUGCAUAGUAUUUUCAAA | 0.0534 ± 0.015
